Among the data in PubChem BioAssay are composite z-score and z-score values, retold here.

Assay [1] is described as follows: anti-His antibody binders, primary screen, artefact control for SMM control protein annotation, biochemical, small-molecule microarray, 635 nm fluorescence (AID 1128).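 Further: score merges feature fluorescence with signal-to-noise for each printed compound spot.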 To be noted: anti-His Alexa647 antibody binding, higher = more signal.
Assay [2] relates to Human papillomavirus type 1a E7 protein (residues 1-88). The assay can be described thus: HPV1a E7 small-molecule binders, primary screen, biochemical, small-molecule microarray, residues 1-88, 635 nm (AID 1129). Conditions: small-molecule microarray binding, fluorescence 635 nm; higher = more signal.
Assay [3] addresses Focal adhesion kinase 1 (Homo sapiens) (UniProt Q05397). Kind of assay: small-molecule microarray binders of FAK, primary screen, biochemical, 635/667 nm fluorescence, BSA, DTT (AID 1130).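 Further: composite of spot emission at 667 nm and signal to noise over triplicate slides.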 To be noted: PTK2 binding, 635 nm fluorescence, higher = more signal.
The subject of assay [4] is Fibrinogen (Alexa647-labelled). Kind of assay: fibrinogen binders on compound microarrays, profiling panel, artefact control for SMM control-protein annotation, biochemical, small-molecule microarray, 635/667 nm fluorescence (AID 1131).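 Further: z-score merges 667 nm fluorescence with per-spot signal-to-noise over triplicate slides.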 To be noted: fibrinogen-A647 binding fluorescence, higher = more signal.
The target of assay [5] is Follistatin (Homo sapiens) (UniProt P19883). The assay can be described thus: follistatin binders on small-molecule microarrays, primary screen, biochemical, small-molecule microarray, 635/667 nm fluorescence (AID 1132). Conditions: FST binding, 635 nm fluorescence, higher = more signal.
Follistatin (Homo sapiens), sequence (P19883 whole entry, looked up): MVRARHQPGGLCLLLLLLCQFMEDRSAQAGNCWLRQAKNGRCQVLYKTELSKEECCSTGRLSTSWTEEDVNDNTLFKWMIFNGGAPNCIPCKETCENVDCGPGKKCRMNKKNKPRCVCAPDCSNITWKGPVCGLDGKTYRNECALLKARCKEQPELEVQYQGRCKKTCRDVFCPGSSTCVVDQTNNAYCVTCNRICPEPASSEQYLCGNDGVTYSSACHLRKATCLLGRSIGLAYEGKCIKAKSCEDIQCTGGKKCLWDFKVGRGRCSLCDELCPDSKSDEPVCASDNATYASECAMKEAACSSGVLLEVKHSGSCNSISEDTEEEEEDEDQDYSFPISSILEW
In assay [6] the target is Fibroblast growth factor 2 (Homo sapiens) (UniProt P09038). The assay can be described thus: FGF2 binders on small-molecule microarrays, primary screen, biochemical, small-molecule microarray, 635/667 nm fluorescence (AID 1133). To be noted: small-molecule microarray binding, FGF2, fluorescence 635/667; higher = more signal.
Fibroblast growth factor 2 (Homo sapiens), sequence (P09038 whole entry, looked up): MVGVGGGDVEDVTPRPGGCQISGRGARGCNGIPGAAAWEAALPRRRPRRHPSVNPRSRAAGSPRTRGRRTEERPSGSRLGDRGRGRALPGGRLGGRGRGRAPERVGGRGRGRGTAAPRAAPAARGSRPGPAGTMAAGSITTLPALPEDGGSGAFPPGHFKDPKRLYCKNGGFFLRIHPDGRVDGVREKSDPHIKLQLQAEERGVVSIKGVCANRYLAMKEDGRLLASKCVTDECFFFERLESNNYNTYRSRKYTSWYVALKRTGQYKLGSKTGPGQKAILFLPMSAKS
Assay [7] in a line: mitochondrial membrane potential change in A549 cells, profiling panel, cell-based, JC-1 fluorescence, basal, 24 h, 100 nL (AID 1138).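 Further: A549 lung adenocarcinoma cells under basal conditions with no added stimulus; test concentration not given here.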 Conditions: higher = more signal.
For assay [8], the system named is Lefty1. The assay can be described thus: Lefty1 binders on small-molecule microarrays, primary screen, biochemical, small-molecule microarray, 635/667 nm fluorescence (AID 1139). Conditions: small-molecule microarray binding, fluorescence 635/667; higher = more signal.
Assay [9] deals with wheat germ agglutinin (Triticum aestivum), Alexa647-labelled. Kind of assay: wheat germ agglutinin binders on compound microarrays, profiling panel, artefact control for SMM control-protein annotation, biochemical, small-molecule microarray, 635/667 nm fluorescence (AID 1140).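 Further: score merges 667 nm feature emission with signal to noise over triplicate slides.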 Conditions: WGA-A647 binding, 635 nm fluorescence, higher = more signal.
In assay [10] the target is Luciferin 4-monooxygenase (Photinus pyralis) (UniProt P08659). Kind of assay: firefly luciferase enzyme inhibitors, primary screen, biochemical, luminescence, purified enzyme, 2006 set (AID 1141).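 Further: cell-free assay with purified firefly luciferase at 100 ng per well in PBS; test concentration not given here.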 To be noted: SteadyGlo luminescence, 30 min, higher = more signal, called active from +8 up or from −8 down.
Luciferin 4-monooxygenase (Photinus pyralis), sequence (P08659 whole entry, looked up): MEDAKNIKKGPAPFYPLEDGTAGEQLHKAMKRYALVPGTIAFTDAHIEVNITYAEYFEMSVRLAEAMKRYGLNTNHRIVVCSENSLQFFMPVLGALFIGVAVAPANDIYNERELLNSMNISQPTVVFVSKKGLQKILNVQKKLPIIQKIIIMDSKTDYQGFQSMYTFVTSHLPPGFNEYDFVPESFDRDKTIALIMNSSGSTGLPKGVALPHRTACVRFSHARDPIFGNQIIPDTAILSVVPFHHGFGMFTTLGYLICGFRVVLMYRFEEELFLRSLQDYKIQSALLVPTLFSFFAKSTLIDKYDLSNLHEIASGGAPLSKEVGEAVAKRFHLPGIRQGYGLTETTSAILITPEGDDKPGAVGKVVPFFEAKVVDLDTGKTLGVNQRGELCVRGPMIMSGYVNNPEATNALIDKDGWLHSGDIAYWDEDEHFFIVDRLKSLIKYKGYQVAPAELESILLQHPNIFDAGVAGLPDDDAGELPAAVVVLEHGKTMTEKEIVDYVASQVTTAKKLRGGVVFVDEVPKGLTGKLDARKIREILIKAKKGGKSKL
Assay [11] deals with Wnt5a (protein binding on small-molecule microarray). The assay can be described thus: Wnt5a binders on small-molecule microarray, primary screen, biophysical, 635/667 nm fluorescence (AID 1142).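 Further: fluorescence read at 667 nm with signal to noise per printed feature.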 To be noted: 635 nm fluorescence, higher = more signal.
Assay [12] is described as follows: cell viability in Huh7 cells, primary screen, cytotoxicity control for HCV replication inhibitor project, CellTiter-Glo luminescence, basal, 48 h (AID 1143).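 Further: Huh7 hepatoma cells carrying a hepatitis C replication reporter with no stimulus; test concentration not given here.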 Conditions: Huh7 HCV replicon, higher = more signal, called active from +8 up or from −8 down. (In ATP-based viability assays light output follows the ATP content of the culture.)
A short description of assay [13]: P. aeruginosa biofilm formation inhibitors, primary screen, PAO1 strain, BacTiter-Glo luminescence, LB-PBS (AID 1144). To be noted: 12 h, higher = more signal.
Assay [14] in a line: CREB reporter modulators without forskolin, primary screen, cell-based, PC12, CRE-LacZ reporter, unstimulated (AID 1145). To be noted: no forskolin, luminescence, 4.5 h, higher = more signal, called active from +8 up or from −8 down.
Assay [15] in a line: CREB reporter modulators under forskolin, primary screen, cell-based, PC12, CRE-LacZ reporter, forskolin-stimulated (AID 1146).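 Further: PC12 cells with 6xCRE LacZ reporter stimulated by forskolin 10 µM; beta-galactosidase reporter signal reflecting CREB driven transcription.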 Conditions: luminescence, 4.5 h, higher = more signal, called active from +8 up or from −8 down.
For assay [16], the target named is Streptavidin (Streptomyces avidinii) (UniProt P22629). Kind of assay: streptavidin binders on small-molecule microarray, primary screen, artefact control for SMM compound annotation, biophysical, 635/667 nm fluorescence (AID 1147).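 Further: signal reflects streptavidin binding to arrayed compounds as a control protein.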 Conditions: streptavidin binding, higher = more signal.
Streptavidin (Streptomyces avidinii), sequence (P22629 whole entry, looked up): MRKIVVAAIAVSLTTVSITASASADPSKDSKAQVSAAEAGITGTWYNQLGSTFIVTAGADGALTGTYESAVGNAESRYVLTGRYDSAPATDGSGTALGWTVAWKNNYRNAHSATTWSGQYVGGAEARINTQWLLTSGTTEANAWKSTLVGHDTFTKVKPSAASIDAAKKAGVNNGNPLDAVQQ
A short description of assay [17]: small-molecule binders of probe aInhba, primary screen, biochemical, small-molecule microarray, 635/667 nm fluorescence (AID 1148).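 Further: score merges 667nm spot fluorescence with signal-to-noise for antibody binding to printed compounds.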 Conditions: higher = more signal.
The target of assay [18] is Torsin-1A (Homo sapiens) (UniProt O14656). The assay can be described thus: torsin A binders from cell lysate, primary screen, small-molecule microarray, wild-type, 635/667 nm (AID 1149). To be noted: COS7 hTOR1A-WT lysate, 635 nm fluorescence, higher = more signal.
Torsin-1A (Homo sapiens), sequence (O14656 whole entry, looked up): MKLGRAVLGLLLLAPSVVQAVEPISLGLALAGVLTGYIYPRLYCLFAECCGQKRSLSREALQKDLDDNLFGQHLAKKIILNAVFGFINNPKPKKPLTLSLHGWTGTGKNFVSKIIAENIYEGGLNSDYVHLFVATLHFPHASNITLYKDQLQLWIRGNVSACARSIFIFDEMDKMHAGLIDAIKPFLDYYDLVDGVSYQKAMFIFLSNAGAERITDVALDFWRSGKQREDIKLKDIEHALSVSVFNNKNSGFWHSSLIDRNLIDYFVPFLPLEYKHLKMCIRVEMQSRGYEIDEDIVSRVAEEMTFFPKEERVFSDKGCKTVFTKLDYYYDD
Assay [19] has the same target. Kind of assay: small-molecule binders of mutant TOR1A in lysate, primary screen, cell lysate, small-molecule microarray, COS7 lysate, 635/667 nm fluorescence (AID 1150).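 Further: score pools 667 nm emission and signal to noise measuring lysate protein binding.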 Conditions: COS7 hTOR1A mutant lysate, 635 nm fluorescence, higher = more signal.
For assay [20], the system named is Sonic hedgehog protein (Shh). The assay can be described thus: small-molecule binders of Shh protein, primary screen, biochemical, small-molecule microarray, 635/667 nm fluorescence (AID 1151).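 Further: Shh protein binding to compounds spotted on small-molecule microarray slides; score combines spot fluorescence intensity with signal-to-noise across triplicate slides.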 Conditions: small-molecule microarray binding, 635 nm fluorescence; higher = more signal.

Each structure is given as a SMILES string. Activity calls are given as the source filed them. Unless noted, how the calls were made is not given here.

Focal adhesion kinase 1 (Homo sapiens), sequence (Q05397 whole entry, looked up): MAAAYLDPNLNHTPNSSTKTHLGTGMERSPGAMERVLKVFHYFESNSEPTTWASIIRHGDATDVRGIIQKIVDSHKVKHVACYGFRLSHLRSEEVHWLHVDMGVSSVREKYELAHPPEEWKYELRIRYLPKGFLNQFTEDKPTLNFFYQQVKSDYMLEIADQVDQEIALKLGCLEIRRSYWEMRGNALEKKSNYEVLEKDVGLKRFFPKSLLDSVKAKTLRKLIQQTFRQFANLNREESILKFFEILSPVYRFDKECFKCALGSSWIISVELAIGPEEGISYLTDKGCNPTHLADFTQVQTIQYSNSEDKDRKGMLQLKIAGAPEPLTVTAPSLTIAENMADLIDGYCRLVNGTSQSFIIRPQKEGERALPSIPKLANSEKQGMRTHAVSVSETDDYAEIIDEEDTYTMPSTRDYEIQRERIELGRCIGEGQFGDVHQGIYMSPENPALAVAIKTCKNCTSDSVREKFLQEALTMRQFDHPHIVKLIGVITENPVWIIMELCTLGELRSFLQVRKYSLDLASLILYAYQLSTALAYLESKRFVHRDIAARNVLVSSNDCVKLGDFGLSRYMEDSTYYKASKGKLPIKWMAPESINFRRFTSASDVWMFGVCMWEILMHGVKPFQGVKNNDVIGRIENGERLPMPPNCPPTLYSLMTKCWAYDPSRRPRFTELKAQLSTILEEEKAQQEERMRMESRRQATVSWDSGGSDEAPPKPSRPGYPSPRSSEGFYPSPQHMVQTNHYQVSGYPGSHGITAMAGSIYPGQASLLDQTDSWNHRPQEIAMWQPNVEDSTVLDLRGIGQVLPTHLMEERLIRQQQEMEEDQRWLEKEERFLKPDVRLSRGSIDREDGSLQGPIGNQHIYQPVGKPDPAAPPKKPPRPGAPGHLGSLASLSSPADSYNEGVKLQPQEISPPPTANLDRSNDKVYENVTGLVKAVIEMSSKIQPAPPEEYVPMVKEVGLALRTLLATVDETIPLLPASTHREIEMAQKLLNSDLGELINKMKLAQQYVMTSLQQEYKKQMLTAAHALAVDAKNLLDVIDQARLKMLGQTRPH

Regarding `CCCCC(=C=CC[C@@H](O)c1cccc(OCCO)c1)C[C@@H](O)c1ccccn1`, the composite z-score in assay [1] was 2.56; in assay [2] it was 0.873; in [3], -0.204; in assay [4], 0.837; in assay [5], 1.31; in [6], 0.605. In addition, the composite z-score was 1.2 in assay [8]; 0.26 in [9]; 0.252 in [11]; 1.5 in assay [16]; -0.0331 in assay [17]; 1.67 in assay [18]. Further, the composite z-score in assay [19] was determined as 0.416; in [20], 1.86. Moreover, the z-score in assay [7] is 0.0206; in [10] it was 0.0494 (inactive); in assay [12] it was -0.19 (inactive); in assay [13], -1.15 (inactive); in assay [14], -0.102 (inactive); in assay [15] it was 0.786 (inactive).
Take `O=C(NCCN1CCOCC1)[C@@H]1c2ccccc2C(=O)N(Cc2cc(C(F)(F)F)cc(C(F)(F)F)c2)[C@H]1c1ccc(CO)cc1`: the composite z-score in [1] is 0.537; in assay [2] it was -0.137; in assay [3], 0.31; in assay [4] it was -0.487; in assay [5], -0.48; in assay [6], -0.879. Moreover, the composite z-score in assay [8] was -0.75; in [9], 0.4; in assay [11], 0.556; in assay [16] it was -0.601; in assay [17], 0.0154; in assay [18] it was -0.027. The results for the composite z-score in [19] and in [20] were 0.133 and -0.211, respectively. Moreover, the z-score in assay [7] was 2.57; in [10], -0.372 (inactive); in [12], -0.0199 (inactive); in assay [13] it was 0.623 (inactive); in assay [14], 0.468 (inactive); in assay [15], -0.713 (inactive).
With `Cc1ccc(S[C@]2(C(=O)O)CC(=O)N(C(C)C)[C@@H]2c2ccc(CO)cc2)cc1`, the composite z-score was 0.715 in assay [1]; -0.386 in [2]; 0.104 in assay [3]; -0.307 in [4]; 0.0281 in assay [5]; -0.129 in assay [6]. Besides, the composite z-score in [8] is -0.0075; in assay [9], 0.557; in [11], -0.201; in [16], -0.186; in assay [17], -0.147; in assay [18], -0.366. Moreover, the values for the composite z-score in [19] and in [20] were 1.12 and -0.317, respectively. Further, the z-score in assay [7] was -0.233; in assay [10], 0.568 (inactive); in assay [12] it was -2.62 (inactive); in assay [13], -2.2 (inactive); in [14], -0.206 (inactive); in assay [15] it was -0.244 (inactive).
As for `COc1ccc(C(O)C2C=CC3C(=O)N(C)C(=O)C3N2N(c2ccccc2)c2ccccc2)c2ccccc12` (stereo not given), the composite z-score is 2.54 in assay [1]; -0.172 in assay [2]; -0.278 in [3]; 0.384 in assay [4]; 1.41 in [5]; 0.392 in assay [6]. For the same compound, the composite z-score in assay [8] was determined as 1.09; in assay [9], 1.07; in [11], 0.151; in assay [16] it was 0.797; in assay [17] it was 0.0342; in assay [18] it was 0.415. Moreover, the values for the composite z-score in assay [19] and in assay [20] were 0.526 and 1.11, respectively. Moreover, the z-score in [7] was 0.419; in assay [10], -0.091 (inactive); in assay [12], 0.497 (inactive); in [13], -0.347 (inactive); in assay [14], 0.246 (inactive); in [15], 1.1 (inactive).
Turning to `CC(c1ccccc1)C(O)C1C=CC2C(=O)N(c3ccccc3)C(=O)C2N1Nc1ccccc1` (stereo not given), the composite z-score is 0.546 in assay [1]; 1.28 in assay [2]; 0.476 in assay [3]; 1.03 in [4]; 1.03 in assay [5]; -0.124 in assay [6]. For the same compound, the composite z-score is 0.858 in assay [8]; 1.02 in assay [9]; 0.821 in [11]; 1.67 in [16]; 0.0906 in [17]; 0.524 in assay [18]. Further, the composite z-score in assay [19] was determined as 1.07; in assay [20] it was 0.843. The z-score in assay [7] was -1.27; in [10], -0.674 (inactive); in assay [12], -3.13 (inactive); in [13], -0.626 (inactive); in [14], 0.246 (inactive); in assay [15], 0.379 (inactive).
For the compound `C=CCOC(=O)[C@H]1[C@@H]2C(=O)O[C@@H](c3ccccc3)[C@@H](c3ccccc3)N2[C@@H](c2ccc(OCCOC(=O)[C@@H]3C[C@@H]4C(=O)N5CCC[C@H]5C(=O)N4[C@@H]3c3cccc(OCCO)c3)cc2)[C@]12C(=O)Nc1ccc(I)cc12`, the composite z-score was 1.55 in [1]; 1.2 in assay [2]; 0.402 in [3]; 0.726 in [4]; 1.45 in assay [5]; 1.4 in assay [6]. Also, the composite z-score in assay [8] was determined as 1.38; in [9], 0.458; in assay [11], 0.535; in assay [16], 0.763; in [17], 0.944; in assay [18], 0.821. For the same compound, the results for the composite z-score in [19] and in [20] were 0.573 and 2.18, respectively. In addition, the z-score is -0.838 in assay [7]; -1.12 (inactive) in assay [10]; -0.402 (inactive) in assay [12]; -0.615 (inactive) in [13]; 0.423 (inactive) in assay [14]; -0.633 (inactive) in assay [15].
For `CO[C@H]1O[C@H](CO)[C@@H](OC(=O)Nc2cccc(F)c2)[C@H](OC(=O)Nc2ccccc2)[C@H]1OC(=O)Nc1ccccc1`, the composite z-score in [1] was 2.02; in assay [2], 1.29; in [3], 0.656; in [4], 0.993; in assay [5], 1.35; in assay [6], 1.12. In addition, the composite z-score in [8] was 1.3; in assay [9] it was 0.662; in assay [11], 0.701; in assay [16] it was -0.0985; in assay [17] it was 0.226; in assay [18], 1.28. Moreover, the values for the composite z-score in assay [19] and in assay [20] were 0.616 and 1.61, respectively. Moreover, the z-score in assay [7] is -1.18; in [10] it was 0.124 (inactive); in assay [12], -4.58 (inactive); in [13], -0.703 (inactive); in assay [14] it was -0.0484 (inactive); in assay [15], -1.22 (inactive).
Consider `CCOC(=O)[C@H]1C/C=C/C[C@H](C(=O)OCC)C(=O)O[C@H]2[C@@H](OC)O[C@H](CO)[C@@H](OC(=O)c3ccc(Br)cc3)[C@@H]2OC1=O`, for which the composite z-score was 0.272 in [1]; 0.189 in assay [2]; 0.143 in [3]; 0.223 in assay [4]; 1.06 in assay [5]; 1.06 in [6]. Besides, the composite z-score is 0.31 in assay [8]; 0.329 in [9]; 0.168 in assay [11]; -0.0923 in assay [16]; 0.0464 in [17]; 0.441 in [18]. Moreover, the composite z-score in assay [19] was -0.15; in assay [20], 0.473. Further, the z-score is 2.47 in [7]; -0.0361 (inactive) in assay [10]; -3.02 (inactive) in assay [12]; -0.79 (inactive) in assay [13]; 0.342 (inactive) in assay [14]; -0.0314 (inactive) in [15].
Take `CS(=O)(=O)CCOC(=O)C1=CC(CCCO)=CC(C2CC2)N(Cc2cc3c(cc2Br)OCO3)C=C1C(=O)OCCS(C)(=O)=O` (stereo not given): the composite z-score in assay [1] is 1.97; in [2] it was 0.419; in assay [3], -0.0438; in assay [4], 1.01; in [5], 1.18; in assay [6] it was 0.198. In addition, the composite z-score is 0.477 in [8]; 1.15 in [9]; 0.0339 in assay [11]; 0.635 in assay [16]; -0.0695 in [17]; 0.913 in assay [18]. Moreover, the figures for the composite z-score in [19] and in assay [20] were 1.03 and 0.358, respectively. The z-score in [7] is 1.29; in [10] it was -0.395 (inactive); in assay [12], -0.737 (inactive); in [13], -0.453 (inactive); in assay [14], -0.0424 (inactive); in [15], 0.926 (inactive).
